± gives the standard deviation of the averaged measurements.
How the values were obtained:
[1] = tested on: DLD1; test: cell viability (CellTiter-Glo) relative to plate median (fraction of plate median); higher = more viable cells; details: 5 µM; treatment time 24 h; reporter: 7TFP
Method in brief: (§1)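 Values are well luminescence normalised to the plate median, from either a firefly luciferase or a CellTiterGlo readout on parallel plates. The cells, colorectal cancer lines stably transduced with lentiviral 7TFP or TCF4/Wnt firefly luciferase reporters, were treated with library compounds at a final 5 µM for 24 h. The mean of two independent replicates is listed.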

[2] = tested on: HCT116; test: as above; details: 5 µM; treatment time 24 h; reporter: TCF4/Wnt
Method in brief: as §1

[3] = tested on: SW480; test: as above; details: 5 µM; treatment time 24 h; reporter: 7TFP
Method in brief: as §1

[4] = tested on: DLD1; test: TCF/Wnt firefly luciferase reporter signal relative to plate median (fraction of plate median); higher = higher Wnt reporter signal; details: 5 µM; treatment time 24 h; reporter: 7TFP
Method in brief: as §1

[5] = tested on: SW480; test: as above; details: 5 µM; treatment time 24 h; reporter: 7TFP
Method in brief: as §1

[6] = tested on: DLD1; test: TCF/Wnt firefly luciferase reporter signal relative to plate median (fraction of plate median); higher = higher Wnt reporter signal; details: 10 µM, treatment time 24 h
Method in brief: (§2)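 Values are the mean of two independent replicates of luminescence normalised to the plate median with webcellHTS2, using the additive method without log transformation. They come from colorectal cancer cell lines stably transduced with lentiviral TCF/Wnt firefly luciferase reporters (7TFP or TCF4/Wnt), seeded in 384-well plates. After 24 h the cells got kinase inhibitor library compounds at a final 10 µM for 24 h, and parallel plates were read for firefly luciferase or CellTiterGlo on a Tecan F500.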

[7] = tested on: HCT116; test: as above; details: 10 µM; treatment time 24 h; reporter: TCF4/Wnt
Method in brief: as §2

[8] = tested on: SW480; test: as above; details: 10 µM; treatment time 24 h; reporter: 7TFP
Method in brief: as §2

| SMILES | cell viability [1] | cell viability [2] | cell viability [3] | TCF/Wnt firefly luciferase reporter signal [4] | TCF/Wnt firefly luciferase reporter signal [5] | TCF/Wnt firefly luciferase reporter signal ([6]; reporter: 7TFP) | TCF/Wnt firefly luciferase reporter signal ([6]; reporter: TCF4/Wnt) | TCF/Wnt firefly luciferase reporter signal [7] | TCF/Wnt firefly luciferase reporter signal [8] |
| --- | --- | --- | --- | --- | --- | --- | --- | --- | --- |
| CC1(C)S[C@@H]2[C@H](NC(=O)COc3ccccc3)C(=O)N2[C@H]1C(=O)O | 1.09 ± 0.021 | 1.05 | 1.01 ± 0.023 | 1.1 ± 0.028 | 1.08 ± 0.05 | – | – | – | – |
| CC1=C(/C=C/C(C)=C/C=C/C(C)=C/C=C/C=C(C)/C=C/C=C(C)/C=C/C2=C(C)C(=O)CCC2(C)C)C(C)(C)CCC1=O [CANTHAXANTHIN (euglenanone)] | 1 ± 0.021 | 0.899 ± 0.067 | 1.06 | 1.115 ± 0.0071 | 1.17 ± 0.014 | – | – | – | – |
| CC(C)=CCC[C@@H](C)[C@@H]1CC[C@]2(C)C3=C(CC[C@@]12C)[C@@]1(C)CC[C@H](O)C(C)(C)[C@@H]1CC3 | 1.015 ± 0.0071 | 0.995 ± 0.021 | 0.989 ± 0.016 | 0.918 ± 0.23 | 1.02 ± 0.085 | – | – | – | – |
| O=c1[nH]cnc2c1ncn2[C@@H]1O[C@H](CO)[C@@H](O)[C@H]1O [Inosin] | 0.943 ± 0.12 | 0.91 ± 0.15 | 0.971 ± 0.013 | 0.67 ± 0.24 | 0.999 ± 0.13 | – | – | – | – |
| Cc1cc2c(s1)Nc1ccccc1N=C2N1CCN(C)CC1 | 0.979 ± 0.0057 | 1.14 ± 0.12 | 1.03 ± 0.063 | 1.05 ± 0.071 | – | – | – | – | – |
| Oc1ccc2c(c1)OC[C@]1(O)Cc3cc(O)c(O)cc3[C@H]21 | 1.01 ± 0.044 | 0.929 ± 0.085 | 0.936 ± 0.0014 | 1.15 ± 0.11 | 0.909 ± 0.024 | – | – | – | – |
| C[N+](C)(C)CC(=O)O | 0.9965 ± 0.005 | 0.98 ± 0.042 | 0.926 ± 0.036 | 0.906 ± 0.1 | 0.9215 ± 0.0064 | – | – | – | – |
| CC(O)(P(=O)(O)O)P(=O)(O)O | 0.949 ± 0.073 | 0.943 ± 0.032 | 0.956 ± 0.037 | 1 ± 0.13 | 0.968 ± 0.06 | – | – | – | – |
| CC(=O)c1oc2cc3[nH]c(=O)cc(C)c3cc2c1C [2-Acetyl-3,5-dimethylfuro[3,2-g]quinolin-7-one (VFT-05)] | 0.8435 ± 0.0035 | 0.998 ± 0.059 | 0.885 ± 0.0092 | 0.8825 ± 0.0035 | 0.979 ± 0.072 | – | – | – | – |
| N[C@@H](CCC(=O)N[C@@H](CS)C(=O)NCC(=O)O)C(=O)O | 1.03 ± 0.042 | 1.06 ± 0.11 | 1.02 | 1.03 | 1.13 ± 0.13 | – | – | – | – |
| CCOC(=O)C1=C(COCCN)NC(C)=C(C(=O)OC)C1c1ccccc1Cl (stereo not drawn) | 0.998 ± 0.031 | 1.01 ± 0.097 | 1.03 ± 0.083 | 1.02 ± 0.11 | 1.04 ± 0.042 | – | – | – | – |
| C=CC1=C(C)c2cc3[nH]c(cc4nc(cc5[nH]c(cc1n2)c(C)c5CCC(=O)O)C(CCC(=O)O)=C4C)c(C)c3C=C | 1 ± 0.028 | 0.964 ± 0.12 | 0.963 ± 0.053 | 0.967 ± 0.027 | 0.992 ± 0.0057 | – | – | – | – |
| O=c1[nH]cnc2nc[nH]c12 | 0.987 ± 0.061 | 1.04 | 0.913 ± 0.044 | 0.969 ± 0.043 | 1 | – | – | – | – |
| CC(=O)NCCc1ccccc1 [N-Acetyl-phenylethylamine] | 1.04 ± 0.014 | 1.01 ± 0.12 | 1.02 ± 0.072 | 1.03 ± 0.028 | 1.02 ± 0.079 | – | – | – | – |
| COc1ccc2c(c1)OCc1c-2oc2cc(OC)ccc12 | 1.05 ± 0.085 | 1.01 ± 0.021 | 1 ± 0.051 | 1.09 ± 0.064 | 1.035 ± 0.0071 | – | – | – | – |
| CC(=O)Oc1c(C)cccc1C(=O)O | 0.9705 ± 0.0064 | 0.966 ± 0.039 | 1.02 ± 0.063 | 0.884 ± 0.13 | 0.979 ± 0.087 | – | – | – | – |
| O=C(O)c1cc(=O)c2c(OCC(O)COc3cccc4oc(C(=O)O)cc(=O)c34)cccc2o1 | 1.04 ± 0.06 | 0.9275 ± 0.0021 | 1.09 ± 0.13 | 0.902 ± 0.036 | 1.01 ± 0.081 | – | – | – | – |
| CCC(=O)O[C@H]1CC[C@H]2[C@@H]3CCc4cc(O)ccc4[C@H]3CC[C@]12C | 1.01 ± 0.023 | 1 ± 0.16 | 1.02 ± 0.014 | 0.888 ± 0.11 | 0.994 ± 0.052 | – | – | – | – |
| CC(C)CCC[C@@H](C)C1CC[C@H]2[C@@H]3CCC4CC(=O)CC[C@]4(C)[C@H]3CC[C@]12C (stereo partly drawn) | 0.999 ± 0.016 | 1.01 ± 0.031 | 1.02 ± 0.021 | 0.955 ± 0.045 | 0.97 ± 0.071 | – | – | – | – |

| SMILES | cell viability [1] | cell viability [2] | cell viability [3] | TCF/Wnt firefly luciferase reporter signal [4] | TCF/Wnt firefly luciferase reporter signal [5] | TCF/Wnt firefly luciferase reporter signal ([6]; reporter: 7TFP) | TCF/Wnt firefly luciferase reporter signal ([6]; reporter: TCF4/Wnt) | TCF/Wnt firefly luciferase reporter signal [7] | TCF/Wnt firefly luciferase reporter signal [8] |
| --- | --- | --- | --- | --- | --- | --- | --- | --- | --- |
| Oc1c(I)cc(Cl)c2cccnc12 | 1.06 ± 0.21 | 0.949 ± 0.12 | 1.13 ± 0.042 | 1.2 ± 0.27 | 1.14 ± 0.11 | – | – | – | – |
| Nc1nc2c(ncn2[C@@H]2O[C@H](CO)[C@@H](O)[C@H]2O)c(=O)[nH]1 [Guanosin] | 0.915 ± 0.033 | 0.934 ± 0.044 | 0.903 ± 0.023 | 0.927 ± 0.019 | 0.88 ± 0.014 | – | – | – | – |
| NC[C@H](O)c1ccc(O)c(O)c1 | 1.02 ± 0.035 | 0.95 ± 0.071 | 1.005 ± 0.0071 | 0.962 ± 0.069 | 0.9835 ± 0.0078 | – | – | – | – |
| CCn1cc(C(=O)O)c(=O)c2cnc(N3CCCC3)nc21 | 0.983 ± 0.025 | 1 ± 0.029 | 0.955 ± 0.02 | 0.856 ± 0.055 | 0.978 ± 0.046 | – | – | – | – |
| COc1ccc2[nH]cc(CCNC(C)=O)c2c1 | 0.961 ± 0.0071 | 1.11 ± 0.05 | 0.974 ± 0.052 | 0.967 ± 0.046 | 0.983 ± 0.095 | – | – | – | – |
| Cc1nc(C)c(Cl)c(O)c1Cl | 1.1 ± 0.099 | 1.03 ± 0.11 | 1.004 ± 0.0085 | 0.99 ± 0.029 | 0.917 ± 0.059 | – | – | – | – |
| COc1ccc2ccc(=O)oc2c1CC=C(C)C | 1.04 ± 0.13 | 1.01 ± 0.026 | 0.985 ± 0.036 | 1.01 ± 0.033 | 0.99 ± 0.071 | – | – | – | – |
| C=C1CC[C@H](O)C/C1=C/C=C1\CCC[C@]2(C)[C@@H]([C@H](C)/C=C/[C@H](C)C(C)C)CC[C@@H]12 | 0.982 ± 0.054 | 0.995 ± 0.11 | 0.954 ± 0.016 | 1.07 ± 0.16 | 1.09 ± 0.014 | – | – | – | – |
| CC(C)=CC1C(CO)C1(C)C (stereo not drawn) | 0.996 ± 0.049 | 0.948 ± 0.061 | 1.02 ± 0.014 | 0.984 ± 0.052 | 0.97 ± 0.18 | – | – | – | – |
| COc1cc2c(cc1-c1coc3c4c(c(OC)cc3c1=O)OC(C)(C)C=C4)OCO2 | 0.998 ± 0.017 | 1.06 ± 0.014 | 0.986 ± 0.018 | 0.892 ± 0.014 | 0.938 ± 0.0099 | – | – | – | – |
| CNCCCN1c2ccccc2CCc2ccccc21 | 0.994 ± 0.023 | 0.933 ± 0.013 | 0.909 ± 0.041 | 0.868 ± 0.035 | 0.934 ± 0.045 | – | – | – | – |
| CCSC(=N)N | 0.954 ± 0.046 | 0.948 ± 0.073 | 0.9995 ± 0.00071 | 0.99 ± 0.028 | 0.963 ± 0.031 | – | – | – | – |
| CC1(C)O[C@@H]2C[C@H]3[C@@H]4CCC5=CC(=O)CC[C@]5(C)[C@@]4(F)[C@@H](O)C[C@]3(C)[C@]2(C(=O)CCl)O1 | 0.921 ± 0.12 | 0.925 ± 0.074 | 0.977 ± 0.061 | 0.927 ± 0.042 | 1.01 ± 0.066 | – | – | – | – |
| OCC(O)CN1CCN(c2ccccc2)CC1 (stereo not drawn) | 0.979 ± 0.058 | 0.995 ± 0.035 | 0.964 ± 0.033 | 0.83 ± 0.029 | 0.9255 ± 0.005 | – | – | – | – |
| CC1(C)CCC[C@]2(C)[C@@H]3[C@H]1[C@@H](O)[C@@]2(C)C[C@H]3O | 1.005 ± 0.0071 | 0.991 ± 0.11 | 1.12 ± 0.014 | 0.981 ± 0.023 | 1.13 ± 0.014 | – | – | – | – |
| COc1ccc(-c2cc(=O)c3ccccc3o2)cc1 | 1 ± 0.066 | 0.983 ± 0.11 | 1.03 | 1.28 ± 0.12 | 1.13 ± 0.18 | – | – | – | – |
| N[C@@H](C(=O)N[C@@H]1C(=O)N2C(C(=O)O)=C(Cl)CS[C@H]12)c1ccccc1 | 0.963 ± 0.029 | 0.955 ± 0.064 | 0.953 ± 0.028 | 0.897 ± 0.079 | 0.742 ± 0.025 | – | – | – | – |
| Cc1ccccc1-n1c(Cn2nc(-c3cccc(O)c3)c3c(N)ncnc32)nc2cccc(C)c2c1=O | – | – | – | – | – | 1.07 ± 0.042 | 0.89 ± 0.021 | 0.841 ± 0.44 | 1.07 ± 0.12 |
